HCMV inh – blocks human cytomegalovirus replication; activity change, negative = inhibition, % at 57.5 µM; HFF cells, HCMV-luciferase reporter, 72 h; hits give low values; 410,000 tested, 4.5% active; AID 1259415; in the data active = activity change below about -60%; inconclusive = no clear call, values can overlap the other calls; inactive = above about -39%
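Steps: HFFs plated, 16 h 37C; compounds added; HCMV-luciferase added to MOI 1 PFU/cell; 72 h 37C; OneGlo reagent, 5 min room temperature; luminescence read, normalized to controls.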
HCV inhibitor – inhibitors of hepatitis C virus infection | Huh7.5.1 HCVcc-Cre infection, luciferase reporter, 44 h | 340,000 tested, 3.4% active | Potency, µM (highest dose often 41.8 µM), without a hit: at the top dose activity change, negative = inhibition, actives largely listed as inhibitors; note: potency is the fitted concentration of half-maximal effect
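1,000 cells/well; 4 h culture; + compound; + HCVcc-Cre (~0.5 moi); 44 h; luciferase substrate, RT 15 min; read 15 sec.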
LASV entry inh – blocks Lassa virus binding to or entry into cells; Lassa virus pseudotype entry inhibition, cell reporter; Potency, µM (titrated, usually from 37.9 µM), for the others: at the top dose activity change, negative = inhibition, hits mostly inhibitors; 300,000 tested, 1.2% active; calls by dose curve; tested in HEK293 cells; note: potency is the fitted concentration of half-maximal effect; nearly all actives have a fitted effect of over 50% in size
Pf growth 48h – P. falciparum growth inhibition at 48 hours (one generation) | 310,000 tested, 5.9% active | Potency, µM (top dose mostly 28.7 µM), for inactives: top-dose activity change, negative = inhibition, actives largely listed as inhibitors | AID 504832 | P. falciparum luciferase growth in erythrocytes, 48 h; note: potency is the fitted concentration of half-maximal effect
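Firefly luciferase activity from engineered P. falciparum reports growth; inhibitors lower the luminescent signal. Cultures contained 2% hematocrit erythrocytes at 0.1% final parasitemia.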
Marburg entry inh – inhibitors of Marburg virus binding or cell entry | 300,000 tested, 1.8% active | Potency, µM (highest dose often 37.8 µM), without a hit: at the top dose activity change, negative = inhibition, most hits filed as inhibitors | AID 540276 | Marburg virus pseudotyped entry inhibition, cell reporter; calls by dose curve; tested in HEK293 cells; note: potency is the fitted concentration of half-maximal effect
Pf growth 96h – P. falciparum growth inhibition at 96 hour, primary screen for plastid delayed-death inhibitors. P. falciparum luciferase reporter growth, 96 h. Potency, µM (top dose mostly 28.7 µM), without a hit: top-dose activity change, negative = inhibition, most hits filed as inhibitors. 320,000 tested, 6.9% active. AID 504834; note: potency is the fitted concentration of half-maximal effect
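Compounds incubated with erythrocytes infected by luciferase-expressing P. falciparum (2% hematocrit, 0.05% parasitemia final) for 96 hours, 37 C in 5% CO2. Growth inhibition scored as decreased luciferase luminescence.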
Active calls of the source: *; i = inactive; ? = inconclusive; . = not tested or not shown; [ ] = another dose, or the depositor's remark. Most compounds without a hit are left out; they make up all but 14% or so of the library. Unless noted, calls come from the whole dose curve; as a rule, active = well fitted inhibition curve with a large enough effect; inconclusive = small, poorly fitted or top-dose-only effect, or another doubt; inactive = no such curve, though single readings can be large or run the other way. % is set by controls: 0 for no effect and ±100 for the full control effect.

SMILES	HCMV inh	HCV inhibitor	LASV entry inh	Pf growth 48h	Marburg entry inh	Pf growth 96h
COCCCn1c(SCC(=O)NC2CCCCC2)nnc1-c1ccco1	-18	8%	20%[46.1 µM]	10%	-6%[46.1 µM]	2.3µM*
Cc1ccc2nc(/C(C#N)=C\c3cc(C)n(-c4cccc([N+](=O)[O-])c4)c3C)[nH]c2c1	-12	2.2µM*	?	.	?	3.3µM*
CN(Cc1ccccc1)CC1CCCN(CCc2ccccc2F)C1 (stereo not drawn)	-14	?	-2%[46.1 µM]	?	?	?
CC(C)=CCC/C(C)=C/CO/N=C1\C[C@@H](O)[C@@H](O)[C@@H]2[C@@H]3C(=O)N(Cc4ccc5c(c4)OCO5)C(=O)[C@@H]3CC[C@@H]12	.	.	.	.	-17%[14.2 µM]	.
O=C(CSc1ncnc2c1cnn2-c1ccccc1)NC1CCCC1	-39	10µM*	-30%	54%	-23%	62%
Cn1nnnc1SCCCNCc1cc(Cl)ccc1OCc1ccccc1	?	.	-3%[46.1 µM]	.	?	.
COc1cc(CC(=O)Nc2cccc(S(=O)(=O)N(C)c3ccccc3)c2)cc(OC)c1OC	?	10µM*	.	.	.	.
CC(NS(=O)(=O)c1ccccc1)C(=O)Nc1ccc2c(c1)OCCO2 (stereo not drawn)	7	0%	17%	14%	-18%	7.4µM*
Cc1cc(C)cc(NS(=O)(=O)c2ccc(NC(=S)NC(=O)c3cccs3)cc2)c1	-34	?	14µM*	?	12µM*	30%
COc1ccc2cc3cc(C(=O)NCCCN4CCc5ccccc5C4)sc3nc2c1	80	-12%	?	?	?	?
CCCCCNC1=CC(=O)CC(c2ccccc2)C1 (stereo not drawn)	20	-13%	-22%	?	-22%	0%
COc1ccccc1N(C)S(=O)(=O)c1ccc(C(=O)Nc2cccc(S(=O)(=O)N3CCOCC3)c2)cc1	?	10µM*	.	.	.	.
CC1=C(c2ccc(C)c(C)c2)S(=O)(=O)N(Cc2ccc(C(=O)Nc3cc(F)ccc3F)cc2)C1=O	2	.	-11%[46.1 µM]	.	.	.
COc1ccccc1Nc1c2c(nc3ccc(NC(=O)c4ccc(OC)c(OC)c4)cc13)CCCC2	-99*	.	?	.	2.2µM*	.
COc1cc(OC)cc(-c2cc3ccc(OC)cc3cn2)c1	22	?	.	25%	.	141%
O=C(CCCn1nnnc1CN1CCOCC1)N1CCC(c2ccc(F)cc2)C1 (stereo not drawn)	-9	0%	?	-36%	-5%	7.4µM*
C#CCOCCOCCOCCNc1nc(N2CCN(C(=O)CCCCCCCCCCNC(=O)Cn3cc(CCCCCN)nn3)CC2)nc(N2CCN(C(=O)CCCCCCCCCCNC(=O)[C@H]([C@@H](C)CC)n3cc(CCCCN=C(N)N)nn3)CC2)n1	.	?	.	2.1µM*	.	3.3µM*
CCOC(=O)[C@@]1([C@@H](NC(=O)OC)c2ccco2)CCCC1=O	.	.	.	.	-9%[14.2 µM]	.
COc1cccc(NC(=O)Nc2cccc(C(=O)O)c2)c1	42	14%	?	i	?	?
C[C@H](NC(=O)CSc1nc2c(cc1C#N)CN(C)CC2)c1ccccc1	.	.	.	.	18%	.
COc1ccc(NC(C)=O)cc1NC(=O)C1CCCN1C(=O)c1cccs1 (stereo not drawn)	-19	13%	4%	-28%	17%	-3%
COc1cc(-n2c(=O)c3ccccc3n(CC(=O)OCc3ccccc3)c2=O)cc(OC)c1OC	-7	10%	24%	10%	4%[46.1 µM]	9.3µM*
O=C(CSc1nc(=O)n(Cc2ccncc2)c2c1CCC2)Nc1cccc(F)c1	-5	.	2%[46.1 µM]	.	.	.
COC(CNC(=O)c1ccc2nc(-c3ccccc3)c(-c3ccccc3)nc2c1)OC	6	10µM*	?	-28%	?	?
CC(/C=N/NC(=O)c1n[nH]c2c1CCC2)=C\c1ccccc1	-88*	?	?	-9%	?	.
CN1CCN(C(=O)c2ccc(-c3cccs3)s2)CC1	-17	-4%	-7%[46.1 µM]	107%	?	255%
COCCN(C(=O)COC(=O)C12CC3CC(CC(Cl)(C3)C1)C2)c1c(N)n(Cc2ccccc2)c(=O)[nH]c1=O	-13	15%	-29%	12µM*	-14%	?

Screens (PubChem)
